Source: PubChem BioAssay (National Center for Advancing Translational Sciences (NCATS))
AmpC det inh = blocks E. coli AmpC beta-lactamase in presence of detergent | P00811 | purified AmpC, nitrocefin hydrolysis with detergent | Potency, µM (highest dose often 28.7 µM) | 71,000 tested, 0.09% active; active means well fitted curve in the direction sought with a large enough effect; inconclusive means small, poorly fitted or top-dose-only effect
Target sequence (P00811 whole entry, looked up): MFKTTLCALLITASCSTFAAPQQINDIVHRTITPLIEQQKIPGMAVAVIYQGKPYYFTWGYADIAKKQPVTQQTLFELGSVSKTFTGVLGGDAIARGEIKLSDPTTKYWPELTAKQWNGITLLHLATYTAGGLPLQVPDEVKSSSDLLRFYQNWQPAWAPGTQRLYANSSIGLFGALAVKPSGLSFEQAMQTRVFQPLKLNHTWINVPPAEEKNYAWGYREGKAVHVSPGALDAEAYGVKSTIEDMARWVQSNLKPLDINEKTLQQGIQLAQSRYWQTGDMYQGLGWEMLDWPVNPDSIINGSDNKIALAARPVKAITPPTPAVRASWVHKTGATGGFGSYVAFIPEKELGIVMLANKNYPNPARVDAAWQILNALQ
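E. coli AmpC (5.3 nM) in 20 mM phosphate pH 7.0 with 0.01% Triton X-100, preincubated 15 min RT with compound; nitrocefin (2 uL of 800 uM stock) hydrolysis followed by 480 nm absorbance every 20 s over 4 min.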
SmPrx2 inh = Schistosoma mansoni Prx2 inhibition; S. mansoni Prx2 activity coupled to TGR/GSH (TGR is thioredoxin glutathione reductase), NADPH fluorescence loss, qHTS; Potency, µM; 65,000 tested, 0.07% active
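Purified S. mansoni TGR and Prx2 in pH 7.4 phosphate buffer with EDTA and Tween-20 were preincubated with compounds for 15 min. Further NADPH/GSH was added, then a 2.5 mM H2O2 aliquot initiated turnover, followed kinetically by NADPH fluorescence.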
Anthrax LT inh = blocks cellular internalization of anthrax lethal toxin; Cells, anthrax lethal toxin internalization, FRET ratio (460/530); AID 912; 70,000 tested, 0.67% active; Potency, µM (series often up to 40 µM), hits mostly inhibitors; further: nearly all actives have a fitted effect of over 50% in size
AmpC nodet inh = inhibitors of E. coli AmpC beta-lactamase without detergent; P00811; AmpC nitrocefin hydrolysis, absorbance 480 nm, no detergent; Potency, µM (top dose mostly 28.7 µM); 71,000 tested, 1.8% active
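AmpC, 20 mM phosphate pH 7.0; 15 min cpd preinc, RT; start with nitrocefin (800 uM stock); A480 kinetic read, 20 s intervals, 4 min. No-enzyme wells = negative control.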
Large screens that a line does not name were inactive; [ ] = remark or other dose. Most compounds without a hit are left out; they make up all but 2.4% or so of the library. Unless noted, the call rests on the fitted dose curve.

COc1cccc(-c2ccc3ncnc(NCc4ccc(OC)cc4OC)c3c2)c1	AmpC det inh 12.6µM, Anthrax LT inh inconclusive, AmpC nodet inh 7.94µM
O=C(Nc1ccc(O)cc1)C1CC=CCC1 (stereo not drawn)	AmpC nodet inh 13µM[single pt active]
CC(=O)c1ccc(OCC(O)CN2CCN(CCO)CC2)cc1 (stereo not drawn)	AmpC nodet inh 3.98µM[single pt active]
Cc1cc(C(=O)OCC(=O)Nc2cc(C)on2)c2ccccc2n1	none
COc1cc(NC(=O)C2COc3ccccc3O2)c(OC)cc1Cl (stereo not drawn)	Anthrax LT inh 13µM
COc1ccc(S(=O)(=O)Cc2ccc(C(=O)NCCc3ccc(S(N)(=O)=O)cc3)o2)cc1	none
Cc1ccc(OCC(O)CN2CCN(Cc3ccc4c(c3)OCO4)CC2)c(C)c1 (stereo not drawn)	Anthrax LT inh inconclusive
COc1cc2c(cc1OC)[C@]13CCN4CC5=CCO[C@@H]6CC(=O)N2[C@@H]1[C@H]6[C@@H]5C[C@H]43	Anthrax LT inh inconclusive
O=C1CCn2nc(-c3ccc(Cl)cc3)cc2N1	AmpC nodet inh 4µM[single pt active]
COc1ccccc1N1CCN(CCCNC(=O)Nc2ccccc2)CC1	none (no result: Anthrax LT inh)
O=C=Nc1ccc(Cc2ccc(N=C=O)cc2)cc1 (tested in a mixture with another compound)	none
Cc1cc(C(=O)CSc2nnc(-c3ccco3)o2)c(C)n1Cc1ccco1	none
O=[As](O)(O)c1ccc(Cc2ccc([As](=O)(O)O)cc2)cc1	SmPrx2 inh 0.17, Anthrax LT inh inconclusive
COCCNC(=O)c1cc2c(-c3ccc(Cl)cc3)nn(C)c2s1	none
Cc1cc(C(=O)CSc2nn(-c3ccccc3)c(=S)s2)c(C)n1Cc1ccco1	Anthrax LT inh inconclusive, AmpC nodet inh 13µM
CCN1CCN(CC(O)COc2ccc(C(C)=O)cc2)CC1 (stereo not drawn)	AmpC nodet inh 3.98µM[single pt active]
OC(CN1C2=NCCCN2c2ccccc21)c1ccc(Cl)cc1 (stereo not drawn)	Anthrax LT inh inconclusive, AmpC nodet inh 4µM[single pt active]
O=C(CSc1nnc(-c2ccc(Cl)cc2)o1)N1CCN(c2ccccc2)CC1	AmpC nodet inh 10µM[single pt active]
CC(C)CCNC(=O)Cn1c(NCCC(C)C)nc2c1c(=O)n(C)c(=O)n2C	AmpC nodet inh 2.5µM[single pt active]
CCCCC/C=C\C/C=C\C/C=C\C/C=C\CCCC(=O)NCC(=O)O	none
COc1ccccc1-n1c(SCC(=O)NC(C)(C)C)nc(O)cc1=O	Anthrax LT inh inconclusive
c1cncc(-c2cncnc2NC2CCNCC2)c1	none
Cc1ccc(NC(=O)c2cc(C)on2)cc1	none
Cc1ccccc1NC(=O)c1ocnc1C	AmpC nodet inh 4µM[single pt active]
Cc1ccccc1C1CC(c2ccc(Br)cc2)Nc2nc(N)nn21 (stereo not drawn)	none
N/N=C1/CC(=O)NC(=O)N1	Anthrax LT inh inconclusive
Cc1ccc2c(c1)-c1c(cnn1CC(=O)Nc1ccccc1N1CCN(C)CC1)CO2	Anthrax LT inh 5µM
CCCN1C(=O)c2cc(C(=O)NC3CCCC3)ccc2C1O (stereo not drawn)	AmpC nodet inh 4µM[single pt active]
CCCN1C(=O)c2cc(C(=O)Nc3ccccc3CC)ccc2C1O (stereo not drawn)	AmpC nodet inh 4µM[single pt active]
COc1ccc(-c2[nH]ncc2-c2cnn(-c3ccccc3)c2)c(O)c1	Anthrax LT inh 13µM
CC(C)CN(CCNC(=O)CC1Oc2ccccc2NC1=O)CC(C)C (stereo not drawn)	AmpC nodet inh 4µM[single pt active]
C[C@H]1CC[C@@H]2[C@@H](C)C(=O)O[C@H]3O[C@@]4(C)CC[C@@H]1[C@]32OO4	Anthrax LT inh inconclusive
CCCc1cc(C(=O)Nc2sc3c(c2C(=O)OCC)CCCC3)no1	AmpC nodet inh 4µM[single pt active]
CCOCCCNC(=O)CC1Oc2ccc(C)cc2NC1=O (stereo not drawn)	AmpC nodet inh 4µM[single pt active]
c1cncc(-c2cncnc2NCc2cccs2)c1	none
O=c1c(-c2cc(F)cc(F)c2)nc2cnc(N3CCNCC3)nc2n1-c1ccccc1	Anthrax LT inh inconclusive
CCc1ncc(C(O)c2cccc(OC)c2OC)n1C (stereo not drawn)	none
O=S(=O)(c1ccccc1)N1CCC2(CCN(c3ccncc3)CC2)CC1	Anthrax LT inh inconclusive
O=c1cc(-c2ccccc2)oc2cc(O[C@H]3O[C@H](CO)[C@@H](O)[C@H](O)[C@@H]3O)c(O)c(O)c12	Anthrax LT inh inconclusive
COc1ccc(-c2cc(C(F)(F)F)nc(N3CCN(c4ccccc4)CC3)n2)cc1OC	none
CC(C)[C@@]1(NC(=O)[C@@H]2C[C@H]3c4cccc5[nH]cc(c45)C[C@@H]3N(C)C2)O[C@@]2(O)[C@H]3CCCN3C(=O)[C@@H](Cc3ccccc3)N2C1=O	Anthrax LT inh inconclusive
Cc1c(NC(=O)C(C)N2C(=O)C3C4C=CC(C4)C3C2=O)c(=O)n(-c2ccccc2)n1C (stereo not drawn)	none
CC(C)COC[C@H](CN(Cc1ccccc1)c1ccccc1)N1CCCC1	none
COc1ccc(NC(=O)NCCCN2CCc3ccccc3C2)cc1	AmpC nodet inh 4µM[single pt active]
CC(=O)Nc1cccc(NC(=O)CSc2nnnn2Cc2ccccc2)c1	none
CCCCSc1c(C)c2cc3c(cc2[nH]c1=O)OCO3	AmpC nodet inh 16µM[single pt active] (no result: Anthrax LT inh)
CCC(C)NC(=O)CS(=O)Cc1nc(-c2cccc(C)c2)oc1C (stereo not drawn)	AmpC nodet inh 4µM[single pt active]
COc1ccccc1-n1c(SC)nc(O)cc1=O	AmpC nodet inh 2.51µM[single pt active]
O=C(COC(=O)Cc1ccc(S(=O)(=O)N2CCCCC2)s1)Nc1ccc2c(c1)OCO2	AmpC nodet inh 13µM
CC1(C(=O)NCc2cccnc2)CCC(=O)N1CCc1ccccc1 (stereo not drawn)	AmpC nodet inh 4µM[single pt active]
COc1ccc(CC(=O)Nc2cccc(-c3nnc(-c4cccc(C)c4)o3)c2)cc1OC	Anthrax LT inh inconclusive
C=CCn1c2ccccc2c2nnc(SCCCn3c(=O)[nH]c4ccccc43)nc21	Anthrax LT inh 6.31µM (no result: SmPrx2 inh)
O=C(Cn1ncc2c(=O)oc3ccccc3c21)NCC1COc2ccccc2O1 (stereo not drawn)	AmpC nodet inh 0.79µM
CCCCn1c2c(c3ccccc31)CCc1nonc1-2	Anthrax LT inh inconclusive, AmpC nodet inh 4µM[single pt active]
CCC(C)N(CCNC(=O)CC1Oc2ccccc2NC1=O)C1CCCCC1 (stereo not drawn)	AmpC nodet inh 4µM[single pt active]
Cc1nn(-c2ccccc2)c2nc(N)c(C#N)c(-c3ccc(F)cc3)c12	Anthrax LT inh 5µM (no result: SmPrx2 inh)
COc1cccc(-c2nn(C)c3sc(C(=O)N4CCN(c5ccccn5)CC4)cc23)c1	Anthrax LT inh 10µM
Cc1cc(C(=O)N2CCN(c3ncccn3)CC2)sc1-c1ccccc1	none
CCCn1c(C)nc2c(N3CCCN(Cc4ccccc4)CC3)nc(C)nc21	none (no result: SmPrx2 inh)
